Screening results: PubChem BioAssay, National Center for Advancing Translational Sciences (NCATS)
Shown are actives, neighbours in structure and some others; about 19% of the full set was active somewhere.
TGFb SMAD3 inh = TGF-b pathway inhibition. HepG2 CAGA-GFP TGF-b/SMAD3 reporter, GFP fluorescence, 18 h; TGF-beta stimulated, 500 pg/mL final. Potency, µM (top dose mostly 46.1 µM), for inactives: top-dose activity, negative = inhibition, most hits filed as inhibitors. 410,000 compounds, 1.2% hits; note: potency is the fitted concentration of half-maximal effect; % is set by controls: 0 for no effect and ±100 for the full control effect; nearly all actives have a fitted effect of over 65% in size
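Smad-responsive CAGA-GFP expression was quantified in HEPG2 cells exposed to compounds and 500 pg/mL final TGF-beta for 18 h at 37 degrees C; unstimulated wells defined full inhibition.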
HepG2 viability = HepG2 cytotoxicity, counter-screen for TGF-b inhibitors | HepG2 CAGA-GFP viability, ATP luminescence, 18 h | Potency, µM (top dose mostly 46.1 µM), inactives show top-dose activity change, negative = cytotoxicity, usual class: cytotoxic | 410,000 compounds, 0.76% hits | AID 588856; note: potency is the fitted concentration of half-maximal effect
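HepG2 CAGA-GFP cells (1000/well, DMEM with 1% FBS) received compound, then TGF-beta at 500 pg/mL final, and were incubated 18 hours at 37 degrees C. Viability was read by CellTiter-Glo luminescence. Media-only wells were set as complete cell-killing and DMSO as no toxicity.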
IL-1B inflam inh = inhibitors of inflammasome signaling (IL-1 beta secretion); THP-1 LPS/ATP IL-1B secretion, AlphaLISA, 16 h; hits give low values; activity change, % at 57.5 µM; 360,000 compounds, 4.7% hits; in the data active = activity change below about -50%; inconclusive = mostly about -30% to -49%; note: % is set by controls: 0 for no effect and ±100 for the full control effect
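Secreted IL-1B measured by AlphaLISA bead assay after 16 h compound exposure of THP-1 cells; compounds (final up to 57.5 uM) added 1 h before LPS (250 ng/mL) and ATP (1.25 mM) stimulation; lower signal means less secretion.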
DT40 TDP1 CPT = growth inhibition of DT40 Tdp1-/-;hTDP1 cells with camptothecin (screen for TDP1 inhibitors); 420,000 compounds, 12% hits; Potency, µM (top dose mostly 46.2 µM), without a hit: at the top dose activity change, negative = growth inhibition, hits mostly inhibitors; chicken DT40 Tdp1-/-;hTDP1 cells + 20 nM CPT, ATP luminescence, 48 h; note: potency is the fitted concentration of half-maximal effect; % is set by controls: 0 for no effect and ±100 for the full control effect; nearly all actives have a fitted effect of over 55% in size
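Chicken DT40 Tdp1-/- cells complemented with human TDP1, 400 cells/well, exposed to compounds plus 20 nM camptothecin for at least 48 h at 37 C; viability read as ATP content by CellTiter-Glo luminescence.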
TDP1 block = blocks human tyrosyl-DNA phosphodiesterase 1. recombinant TDP1, AlphaScreen DNA substrate cleavage. Potency, µM (highest dose often 130 µM), for the others: at the top dose activity change, negative = inhibition, hits mostly inhibitors. Q9NUW8. 350,000 compounds, 0.28% hits; note: potency is the fitted concentration of half-maximal effect; % is set by controls: 0 for no effect and ±100 for the full control effect; nearly all actives have a fitted effect of over 40% in size
Target sequence (Q9NUW8 whole entry, looked up): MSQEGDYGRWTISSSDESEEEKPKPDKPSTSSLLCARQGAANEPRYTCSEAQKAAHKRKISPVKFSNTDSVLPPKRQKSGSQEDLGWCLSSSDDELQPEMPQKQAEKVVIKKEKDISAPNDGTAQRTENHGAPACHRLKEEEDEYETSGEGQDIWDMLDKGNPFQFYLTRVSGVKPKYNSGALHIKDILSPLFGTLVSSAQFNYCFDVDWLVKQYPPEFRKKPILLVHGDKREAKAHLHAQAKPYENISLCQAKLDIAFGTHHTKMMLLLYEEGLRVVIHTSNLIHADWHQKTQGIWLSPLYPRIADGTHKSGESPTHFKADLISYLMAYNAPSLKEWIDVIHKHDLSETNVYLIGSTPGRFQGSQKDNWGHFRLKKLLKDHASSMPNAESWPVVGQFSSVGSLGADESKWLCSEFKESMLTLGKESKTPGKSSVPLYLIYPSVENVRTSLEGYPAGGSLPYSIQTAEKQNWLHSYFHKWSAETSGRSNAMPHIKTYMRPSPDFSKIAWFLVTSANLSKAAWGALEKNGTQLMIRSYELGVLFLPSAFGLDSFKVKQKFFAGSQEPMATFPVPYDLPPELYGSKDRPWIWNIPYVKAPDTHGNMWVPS
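Compounds were preincubated with Tdp1 (1 nM final) for 15 min at room temperature before substrate (15 nM final) started a 5 min reaction; beads (10 ug/ml final) were then added for 10 min before AlphaScreen detection.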
TDP1 cell noCPT = qHTS for Inhibitors of human tyrosyl-DNA phosphodiesterase 1 (TDP1): qHTS in cells in absence of CPT; DT40 Tdp1-/- hTDP1 cells, no CPT, ATP luminescence, 48 h; Potency, µM (series often up to 46.2 µM), inactives show at the highest dose activity change, negative = growth inhibition, hits mostly inhibitors; 420,000 compounds, 15% hits; AID 686978, 2013; note: potency is the fitted concentration of half-maximal effect; % is set by controls: 0 for no effect and ±100 for the full control effect; nearly all actives have a fitted effect of over 55% in size
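Seeded 400 DT40-hTDP1 cells/well (vehicle DMSO, no 20 nM CPT); pinned compounds; ≥48 hr at 37 °C; CellTiter-Glo luminescence as viability measure.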
Starred values were filed as active, the others as inactive; ? = inconclusive; . = no result shown; [ ] = another dose, or the depositor's remark. Unless noted, calls come from the whole dose curve; as a rule, active = well fitted curve in the direction sought with a large enough effect; inconclusive = small, poorly fitted or top-dose-only effect, or another doubt; inactive = no such curve, though single readings can be large; an effect the other way counts as inactive or inconclusive.

SMILES | TGFb SMAD3 inh | HepG2 viability | IL-1B inflam inh | DT40 TDP1 CPT | TDP1 block | TDP1 cell noCPT
Cc1cc(=O)n2c(C(=O)Nc3ccc(C(=O)OC(C)C)cc3)c(C(=O)Nc3ccccc3)sc2n1 | ? | -52% | 21 | ? | 6% | 15µM*
COc1cc2c(c(OC)c1OC)-c1c(cc(OC)c(OC)c1OC)CC(C)C(C)C2 (centres undefined) | . | . | . | . | 6% | .
CCn1ccnc1CN1CCc2c([nH]c3ccccc23)C1C(C)(C)C (centres undefined) | -19% | -27% | -84* | ? | 5% | ?
Oc1c(C(Nc2ccccn2)c2ccccc2F)ccc2cccnc12 (centres undefined) | 1.4µM* | -1% | . | ? | 12% | 16µM*
CC(=O)c1ccc(F)c(-c2cc(C)cc3c2OC(CNC(=O)c2ccnn2C)C3)c1 (centres undefined) | . | . | . | 23%[9.04 µM] | . | -25%
CCCCN(CC)CCNC(=O)c1cc2cc3ccc(Cl)cc3nc2o1 | 2% | -12% | . | 16µM* | . | ?
Cc1ccn2c(NC3CCCC3)c(-c3ccsc3)nc2c1 | ? | -27% | 27 | ? | 1% | -25%
CCCOc1ccc(C(=O)Nc2ccc3oc(-c4ccc5ccccc5c4)nc3c2)cc1 | -23% | 11% | . | 6% | 0%[12.3 µM] | -7%
CC(Nc1nc(-c2ccc(F)cc2)cs1)c1nc2cc(Cl)c(Cl)cc2n1CCCO (centres undefined) | ? | -75% | -24 | ? | . | ?
CCOC(=O)c1ccc(NC(=O)CSc2nc3ncc(Br)c(C)c3[nH]2)cc1 | -8% | -12% | . | -21% | 0% | 3%
CCN(CC)CC(O)Cn1c(C)c(-c2ccccc2)c2cc([N+](=O)[O-])ccc21 (centres undefined) | ? | -103% | -77* | 21µM* | . | 9.2µM*
Cc1ccc(NC(=O)Cn2cc(S(=O)(=O)Cc3ccc(F)cc3)c3ccccc32)cc1Cl | ? | -42% | . | ? | -2% | ?
CCOc1ccc(S(=O)(=O)NCC(c2ccc(N(C)C)cc2)N2CCCC2)cc1 (centres undefined) | 11% | -21% | . | ? | 9% | 26µM*
COc1ccc(CN(C(=O)/C=C/c2ccccc2Cl)C2CCS(=O)(=O)C2)cc1 (centres undefined) | 19% | 111% | 0 | ? | . | 23µM*
O=c1cc(-c2cccc(Br)c2)nc(-c2ccccc2F)o1 | -19% | -12% | 11 | 26µM* | 3% | 18µM*
CCOC(=O)c1ccc(NC(=O)NCCc2ccccc2OC)cc1 | -14% | -14% | -7 | ? | -2% | 15µM*
O=C(Cn1nnc(-c2ccccc2Cl)n1)Nc1cccc(S(=O)(=O)N2CCCC2)c1 | ? | 7% | ? | 23µM* | 1% | 21µM*
CC1=CC(C)(C)N2C(=O)C3(C(C#N)=C(N)Oc4cc(O)ccc43)c3c(C)c(C)cc1c32 (centres undefined) | ? | -107% | -73* | ? | 7% | ?
Cc1ccc(S(=O)(=O)N2CCN(CCOc3cccc(C)c3)CC2)cc1 | ? | -32% | -21 | -18% | -1%[56.1 µM] | 7.3µM*
Cc1cc(S(=O)(=O)N2CCN(c3c(C)cccc3C)CC2)ccc1F | -33% | -19% | 22 | -26% | 9% | ?
CCC(C)n1c(OC)nc2c1c(=O)n(C)c(=O)n2C (centres undefined) | ? | -52% | 12 | 23µM* | 0% | ?
Brc1ccc(CN2C3=NCCCN3c3ccccc32)cc1 | -9% | -24% | -55* | 16µM* | 3% | ?
Cc1ccccc1C1(CC(=O)N2CCOCC2)CC(=O)N(Cc2cccnc2)C1=O (centres undefined) | . | . | . | 16%[9.04 µM] | . | -7%
Cc1c(-c2ccccc2)[nH]n2c(=O)c3c(nc12)CCCC3 | -28% | 3% | -24 | 1% | 3% | -5%
O=C(CCC(=O)N1CCOc2ccccc21)NCCCN1CCN(Cc2ccccc2)CC1 | -3% | -26% | -10 | -27% | . | ?
SMILES | TGFb SMAD3 inh | HepG2 viability | IL-1B inflam inh | DT40 TDP1 CPT | TDP1 block | TDP1 cell noCPT
COc1cccc(C(=O)NCCSc2c(C)[nH]c3ccccc23)c1OC | -7% | -18% | -22 | ? | 6% | ?
COc1ccc2cc1Oc1ccc(cc1)CC1c3cc(c(OC)cc3CCN1C)Oc1c(OC)c(OC)c(OC)c3c1C(C2)N(C)CC3 (centres undefined) | . | . | . | . | 17% | .
COc1ccc(N2CCN(CC(=O)c3ccc(O)c(C)c3O)CC2)cc1 | 15% | -23% | 8 | ? | 4% | 21µM*
CCOc1ccc(NC(=O)c2oc3ccccc3c2NC(=O)c2c(F)cccc2F)cc1 | 0% | -4% | . | ? | 9% | ?
CCCCN(C(=O)CCC(=O)Nc1cc(C)on1)C(C(=O)NC1CCCC1)c1ccc(OCC)cc1 (centres undefined) | 3% | -4% | -16 | ? | 6%[0.0935 µM] | 16µM*
COc1ccc2[nH]c(=O)c(CN(CCO)C(=O)c3ccccc3F)cc2c1 | 0% | -25% | 10 | -3% | 2% | -4%
CC(C)(C)OC(=O)N(c1cccc2cccnc12)S(=O)(=O)c1ccccc1Br | 4.5µM* | -40% | . | . | 1% | .
CCOC(=O)c1cnc2cc(-c3ccc(C(C)(C)C)cc3)nn2c1N | 21% | 2% | 22 | ? | -2% | ?
CCCCOC(=O)c1ccc(NC(=O)c2sc3nc(C)cc(C)c3c2N)cc1 | -24% | -14% | . | -80% | -4% | ?
Cc1ccc(C2c3[nH]c4ccccc4c3CCN2C(=O)CCC2CCCC2)cc1 (centres undefined) | -25% | -23% | . | 16µM* | 3% | ?
CCCCN(C)c1c(C)nc2ccc(C(=O)N(C)Cc3ccco3)cn12 | -28% | -16% | -3 | ? | . | 18µM*
O=S(=O)(c1ccccc1)c1nc(-c2ccc(F)cc2)oc1NCC1CCCO1 (centres undefined) | ? | -1% | -24 | 6% | 2% | ?
CCOC(=O)N1CCC(NC(=O)c2cnn(-c3ccc(OC)cc3)c2C2CCN(C(=O)OC(C)(C)C)CC2)CC1 | ? | -2% | . | 18µM* | 3% | ?
CCN1CCN(c2oc(-c3ccccc3)nc2S(=O)(=O)c2ccc(C)cc2)CC1 | 18% | -32% | -56* | ? | -4% | ?
